Screens as filed in PubChem BioAssay.
A selection: hits, their analogues and other compounds. The true share with any hit is near 2.5%.
Cruzain Triton: qHTS Assay for Promiscuous and Specific Inhibitors of Cruzain (with detergent) | AID 1478, 2009 | Potency, µM, most hits filed as inhibitors | 200,000 compounds, 0.43% hits | purified cruzain, Z-FR-AMC fluorescence, 0.01% Triton; further: nearly all actives have a fitted effect of over 40% in size
Target sequence (P25779 123-467 limits assumed): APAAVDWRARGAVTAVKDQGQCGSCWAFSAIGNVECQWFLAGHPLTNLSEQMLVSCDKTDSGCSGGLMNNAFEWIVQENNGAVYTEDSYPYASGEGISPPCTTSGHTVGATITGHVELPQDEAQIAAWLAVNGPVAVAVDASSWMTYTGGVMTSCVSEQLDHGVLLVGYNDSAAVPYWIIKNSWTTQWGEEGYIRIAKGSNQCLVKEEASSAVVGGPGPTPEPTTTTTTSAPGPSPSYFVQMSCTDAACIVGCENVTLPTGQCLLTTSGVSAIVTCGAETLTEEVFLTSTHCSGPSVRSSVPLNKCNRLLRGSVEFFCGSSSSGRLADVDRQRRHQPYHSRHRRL
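Detergent-containing run (0.01% Triton X-100) in acetate buffer pH 5.5 with 5 mM DTT: enzyme at 1.5 nM final, 15 min compound preincubation at room temperature, then 2 uM Z-FR-AMC substrate. Activity taken as 60 s fluorescence increase at 360/450 nm.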
Cruzain inh noDet: qHTS Assay for Promiscuous and Specific Inhibitors of Cruzain (without detergent). AID 1476, 2009. 200,000 compounds, 2.3% hits. Potency, µM, most hits filed as inhibitors. Cruzipain (Trypanosoma cruzi), P25779. purified cruzain, Z-FR-AMC fluorescence, no detergent; further: nearly all actives have a fitted effect of over 40% in size
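Purified cruzain at 1.5 nM, pre-incubated 15 min with compound at room temperature in 100 mM sodium acetate pH 5.5, 5 mM DTT, 0.00005% Triton X-100. Reaction started with 2 uM Z-FR-AMC; AMC fluorescence increase over 60 s gives rate.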
Large screens that a line does not name were inactive; ! = not confirmed by another sample. The call rests on the fitted dose curve; in most records, active means well fitted curve in the direction sought with a large enough effect; inconclusive means small, poorly fitted or top-dose-only effect, or another doubt; inactive means no such curve, though single readings can be large; an effect the other way counts as inactive or inconclusive.

COc1ccc(-c2nnc(SCC(=O)Nc3ccc(C)c(C)c3)s2)cc1	none
COc1cc2oc(=O)cc(-c3cccc(-c4ccc(C(C)=O)cc4)c3)c2c(OC)c1OC	none
O=C1c2ccccc2C(=O)N1c1cccc(-c2csc(Nc3ccc4c(c3)OCO4)n2)c1	Cruzain inh noDet 5µM
N[C@@H](Cc1cc(I)c(Oc2ccc(O)c(I)c2)c(I)c1)C(=O)O	Cruzain Triton inconclusive, Cruzain inh noDet 12.6µM!
CCOc1ccc(S(=O)(=O)N(CC(=O)Nc2ccc3c(c2)OCO3)c2ccc(C)cc2)cc1	none
c1ccc2c(c1)[nH]c1c(NCC3CCCO3)ncnc12 (stereo not given)	Cruzain inh noDet 25.1µM
CCOc1ccc(NC(=O)c2oc3ccccc3c2NC(=O)c2cc(C)cc(C)c2)cc1	none
CC1=CC2=NC(=O)/C(=C\c3cc(C)n(-c4ccc(F)cc4)c3C)C(=N)N2O1	none
O=C(Cn1c(=O)sc2ccccc21)Nc1ccc(S(=O)(=O)N2CCCCC2)cc1	Cruzain inh noDet 32µM
O=C(c1cc2sccc2n1Cc1ccccc1)N1CCCc2ccccc21	Cruzain inh noDet 20µM
COc1cc(OC)cc(C(=O)NCCc2csc(-c3ccc(C(F)(F)F)cc3)n2)c1	Cruzain inh noDet inconclusive
COCCn1c(SCc2nc3scc(-c4ccc(Cl)cc4)c3c(=O)[nH]2)nnc1-c1cccc(C)c1	Cruzain inh noDet 25.1µM
O=Cc1c2[nH]c3ccccc3c2cc2[nH]c3ccccc3c12	Cruzain inh noDet 25µM
COc1ccc(CNC(=O)c2ccc(NC(=O)N3CCCCc4ccccc43)cc2)c(OC)c1	none
N#Cc1c(NCCN)nc(NCc2ccccc2)c2c1CCN(Cc1ccccc1)C2	Cruzain inh noDet 7.94µM
CCn1nc(-c2ccccc2)c(-c2ccccc2)c(C(=O)Nc2ccccc2C(N)=O)c1=O	none
O=C(CSc1nnc(COc2cccc3ccccc23)o1)N1c2ccccc2CCc2ccccc21	Cruzain inh noDet 13µM
CCc1ccccc1NC(=O)C(=O)NCC(c1cccnc1)N1CCN(c2ccccc2F)CC1 (stereo not given)	none
Cc1ccccc1C(=O)Nc1ccc2nc(SCC(=O)N3CCc4ccccc43)sc2c1	Cruzain inh noDet 10µM
Cn1nnc(NCc2cc(Br)ccc2OCc2cccs2)n1	Cruzain inh noDet 31.6µM
COc1ccc(CNC(=O)c2ccc3c(c2)N(Cc2ccccc2F)C(=O)c2ccccc2S3=O)cc1 (stereo not given)	none
Cc1cccc(C(C)C)c1NC(=O)COC(=O)c1cccc(S(=O)(=O)N2CCc3ccccc3C2)c1	Cruzain inh noDet 25µM
COc1ccc(C(=O)Nc2ccc(NC(=O)c3cccs3)cc2)cc1[N+](=O)[O-]	none
CS(=O)(=O)Nc1cccc(-c2cncnc2-n2ccnc2)c1	none
Cc1ccc(C)c(N2CCN(C(=O)Nc3cn(CC(C)C)c(=O)c4ccccc34)CC2)c1	none
CCOc1ccc2nc(N3CCCCCC3)sc2c1	none
O=C(/C=C/Nc1ccccc1F)c1ccc(Br)cc1	Cruzain inh noDet inconclusive
CC(=O)c1ccc(NC(=O)c2cc3sccc3n2Cc2ccc(Cl)cc2)cc1	Cruzain inh noDet inconclusive
Cc1ccc(CCNC(=O)c2sc3ncccc3c2-n2c(C)ccc2C)cc1	none
Cc1cccc(NCCC(=O)c2ccc(Br)cc2)c1	none
CCn1c(C(=O)NCc2cc(Br)ccc2OC)cc2oc3ccccc3c21	Cruzain inh noDet 31.6µM
Cc1cc(Cl)ccc1NS(=O)(=O)c1ccc2c(c1)CCN2S(C)(=O)=O	none
FC(F)(F)c1cc(CN2CCC3(CCNCC3)CC2)cc(C(F)(F)F)c1	none
Cc1cc(C)c(S(=O)(=O)N2CCN(c3ccc([N+](=O)[O-])c(-n4nc(C)cc4C)c3)CC2)c(C)c1	Cruzain inh noDet 20µM
COc1ccc(S(=O)(=O)NCCS(=O)(=O)N2CCN(c3ccccc3)CC2)cc1OC	none
COc1cccc2cc(C(=O)Nc3ccc(CC(=O)O)cc3)c(=O)oc12	none
COc1ccccc1Nc1nc(-c2cccc(N3C(=O)c4ccccc4C3=O)c2)cs1	Cruzain inh noDet 7.9µM
CCOC(=O)c1c(C)[nH]c(C(=O)CSc2ccc(Cl)cc2)c1C	Cruzain inh noDet inconclusive
CC1CCN(c2ccc(/C=N\Nc3nncn3N)cc2[N+](=O)[O-])CC1	Cruzain inh noDet 25.1µM
Cc1cc(NC(=O)CSc2nc(-c3ccccc3C)nc3c2c(=O)n(C)c(=O)n3C)no1	none
Cc1ccc2cc(/C=C3\N=C(c4ccccc4)OC3=O)c(N3CCOCC3)nc2c1	Cruzain inh noDet inconclusive
Cc1cc(/C=C2\C(=N)N3C(SCc4ccccc4)=NSC3=NC2=O)c(C)n1Cc1ccccc1	Cruzain inh noDet 3.2µM
CSc1ncc2c(n1)-c1ccccc1N(Cc1ccccc1)S2(=O)=O	none
CCc1ccc(OCC(=O)N(Cc2ccc(C)o2)C2CCS(=O)(=O)C2)cc1 (stereo not given)	none
Nc1ccc(N=Nc2ccccc2)c(N)n1	Cruzain inh noDet 20µM!
CCOc1ccc(NC(=O)NCc2ccc3c(c2)CCN3C(C)=O)cc1	none
